Here are results for five sequences from PMC8384837, “Expanding the binding specificity for RNA recognition by a PUF domain”.

One assay concerns the target PUM1 PUF domain R3-EFT (Homo sapiens, UniProt Q14671 828-1176, C935E;R936F;Q939T). Description: yeast three-hybrid, YBZ-1, SC-Leu-His + 0.5 mM 3-AT, 4 days. The settings on record: tags: N-Gal4 AD-HA kept; label: inside an RPR1-promoter hybrid RNA with tandem MS2 sites; ssRNA. An outline of the steps:
(§1)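 The interaction score is the log change in how often each variant appears, from input to selection. Frequencies came from PCR-amplified, Illumina-sequenced repeat regions of Pumilio-1 PUF domain libraries grown in strain YBZ-1 (LexA–MS2 coat fusion, HIS3 reporter) alongside matching RNA elements. Input plates were SC-Leu and selection plates were SC-Leu-His + 0.5 mM 3-AT, each for four days, and the log2 calculation used a pseudocount of 1 where a variant was absent.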
Turning to “GGCUAGAACUAGUGGAUCCCCCGGCGCCCGGCGGCUCGAGCCCGGGUAAGUGUAAAUAGUCUGCAUGCCGCCGGGCGCCAUGCCUGCAGGUCGACUCUAGAAAACAUG”, the binding signal is 4.71 log2 enrichment (interaction score). In the case of “GGCUAGAACUAGUGGAUCCCCCGGCGCCCGGCGGCUCGAGCCCGGGUAAGUGUAAUUAGUCUGCAUGCCGCCGGGCGCCAUGCCUGCAGGUCGACUCUAGAAAACAUG”, the binding signal is 2.45 log2 enrichment (interaction score). Regarding “GGCUAGAACUAGUGGAUCCCCCGGCGCCCGGCGGCUCGAGCCCGGGUAAGUGUAAGUAGUCUGCAUGCCGCCGGGCGCCAUGCCUGCAGGUCGACUCUAGAAAACAUG”, the binding signal was 3.92 log2 enrichment (interaction score).

A further assay concerns the target PUM1 PUF domain R4-ANS (Homo sapiens, UniProt Q14671 828-1176, N971A;H972N;Q975S). Described as above. The settings on record: tags: N-Gal4 AD-HA kept; label: inside an RPR1-promoter hybrid RNA with tandem MS2 sites; ssRNA. The method, boiled down: as §1
As to “GGCUAGAACUAGUGGAUCCCCCGGCGCCCGGCGGCUCGAGCCCGGGUAAGUGUACAUAGUCUGCAUGCCGCCGGGCGCCAUGCCUGCAGGUCGACUCUAGAAAACAUG”, the binding signal was 2.23 log2 enrichment (interaction score). As for “GGCUAGAACUAGUGGAUCCCCCGGCGCCCGGCGGCUCGAGCCCGGGUAAGUGUAAAUAGUCUGCAUGCCGCCGGGCGCCAUGCCUGCAGGUCGACUCUAGAAAACAUG”, the binding signal was 2.16 log2 enrichment (interaction score). As to “GGCUAGAACUAGUGGAUCCCCCGGCGCCCGGCGGCUCGAGCCCGGGUAAGUGUAUAUAGUCUGCAUGCCGCCGGGCGCCAUGCCUGCAGGUCGACUCUAGAAAACAUG”, the binding signal is 2.51 log2 enrichment (interaction score).
